These results are taken from PubChem BioAssay AID894 (National Center for Advancing Translational Sciences (NCATS), 2007).

In all, about 150,000 compounds went through this assay and about 6,500 (4.3%) were called active. Roughly 12% stayed inconclusive and do not appear here. The sample holds actives, similar compounds and a random draw of the others, so the mix is not that of the screen. Values without a mark were called inactive. Calls come from the whole dose curve; as a rule, active = well fitted inhibition curve with a large enough effect (not every such curve was filed as active); inconclusive = small, poorly fitted or top-dose-only effect, or another doubt; inactive = no such curve, though single readings can be large or run the other way.
% is set by controls: 0 for no effect and ±100 for the full control effect; potency is the fitted concentration of half-maximal effect.

15-hydroxyprostaglandin dehydrogenase [NAD(+)] (Homo sapiens), sequence (P15428 whole entry, looked up): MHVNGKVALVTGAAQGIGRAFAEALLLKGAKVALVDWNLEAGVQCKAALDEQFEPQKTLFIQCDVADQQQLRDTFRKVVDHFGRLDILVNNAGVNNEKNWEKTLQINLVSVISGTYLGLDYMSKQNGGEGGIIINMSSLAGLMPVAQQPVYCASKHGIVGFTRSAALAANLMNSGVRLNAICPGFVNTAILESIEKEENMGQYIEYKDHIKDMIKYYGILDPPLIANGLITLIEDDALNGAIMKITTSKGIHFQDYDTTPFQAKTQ

The target of this assay is 15-hydroxyprostaglandin dehydrogenase [NAD(+)] (Homo sapiens) (UniProt P15428). As to the kind of experiment: qHTS Assay for Inhibitors of HPGD (15-Hydroxyprostaglandin Dehydrogenase). To be noted: purified HPGD, NADH fluorescence kinetic, PGE2 substrate; activity change, negative = inhibition: stronger effect = lower value. The essentials:
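20 nM HPGD preincubated 15 min at room temperature with compound in 50 mM Tris-HCl pH 8, 0.01% Tween 20. Started with 1 mM NAD+ and 30 uM prostaglandin E2; NADH fluorescence (360/450 nm) read 5 times over 30-s intervals, last minus first.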
Take `FC(F)(F)Oc1ccc(NC(=S)NCc2ccccc2)cc1`: the activity change, negative = inhibition was -11.2%. For the compound `O=C(Cn1[nH]c(=O)c2ccccc2c1=O)Nc1cccc(-c2nnc3n2CCCCC3)c1`, the Potency is 14.1 µM (active). For `CCCn1c(C(O)c2ccc(OCC)cc2)nc2ccccc21` (stereo not drawn), the activity change, negative = inhibition was -9.25%. As for `Cc1cc(C=O)c(C)n1-c1ccc(NC2CCCCC2)c([N+](=O)[O-])c1`, the Potency was 7.94 µM (active). On to `COc1ccc(/C=C(/NC(=O)c2ccc(C)cc2)c2nc3ccccc3[nH]2)cc1OC`, for which the activity change, negative = inhibition is -24.1%.

`CC(CNc1ccc([N+](=O)[O-])c2cccnc12)Nc1c([N+](=O)[O-])cc(C(F)(F)F)cc1[N+](=O)[O-]` (stereo not drawn): the activity change, negative = inhibition was -20.4%. Take `Cc1c(Cl)cccc1NC(=O)CC1SC(=NCC2CCCO2)NC1=O` (stereo not drawn): the activity change, negative = inhibition is -12.3%. As to `CCOC(=O)c1sc(=S)n2c1[nH]c(=O)c1ccc(C(=O)OC)cc12`, the Potency was 8.91 µM (active). With `COc1ccc(-c2cn(-c3ccc(OC)cc3)c(=S)[nH]2)cc1`, the Potency is 25.1 µM (active).

Take `CCOC(=O)C1CCN(c2ccc(C(=O)O)cc2[N+](=O)[O-])CC1`: the activity change, negative = inhibition is -3.84%. With `COc1ccc(C(C[N+](=O)[O-])n2nc(C)cc2C)cc1` (stereo not drawn), the Potency is 31.6 µM (active). For `CCOc1ccc(NC(=O)c2ccc(CSc3nnnn3C)cc2)cc1`, the activity change, negative = inhibition is -4.67%. Consider `COc1ccccc1CNC(=O)c1ccc(SC)cc1OC`, for which the Potency was 22.4 µM (active).

For the compound `CCC(=O)Nc1c(C)n[nH]c1C`, the activity change, negative = inhibition was -8.91%. Same read-out and setting: with `O=C(NNc1ccccn1)c1ccc(Cl)nc1` the figure was -23%; with `CC(CCO)Nc1nc2c([nH]1)c(=O)n(C)c(=O)n2C` (stereo not drawn), -11.6%. On to `CCCc1cc(=O)[nH]c(SCc2cc(=O)oc3c(C)c(C)ccc23)n1`, for which the Potency is 3.55 µM (active). On to `O=C(COC(=O)Cn1cnc2ccccc2c1=O)NCC12CC3CC(CC(C3)C1)C2`, for which the activity change, negative = inhibition was -2.81%. On the same count and under the same terms, with `COC(=O)c1cc(C(=O)N(Cc2ccccc2)c2ccccn2)cc([N+](=O)[O-])c1` the figure was -15.3%. On to `Cc1ccc(S(=O)(=O)N(CC(=O)Nc2cccc([N+](=O)[O-])c2)Cc2ccc(Cl)cc2)cc1`, for which the activity change, negative = inhibition was -3.74%. As to `O=C(Nc1nc2ccccc2s1)c1ccc2c(c1)OCO2`, the activity change, negative = inhibition is -20.6%. For the compound `COc1ccc(Cl)cc1-n1c(C)cc(C(=O)OCC(=O)N2CC(=O)Nc3ccccc32)c1C`, the activity change, negative = inhibition was -10%. For `O=C(NCc1ccco1)c1ccc(Cn2c(=O)c3sccc3n(Cc3ccc(F)cc3)c2=O)cc1`, the activity change, negative = inhibition is -17.7%. `CCn1c(SCC(=O)c2ccc3ccccc3c2)nnc1-c1cccs1`: the activity change, negative = inhibition is -18.4%. `CCOC(=O)c1ccc(N2C(=O)CC(Sc3nc(O)c(CC)c(=O)[nH]3)C2=O)cc1` (stereo not drawn): the activity change, negative = inhibition is -10.7%. On to `COc1ccc2c(c1)CCc1c(C(=O)N3CCCC3)noc1-2`, for which the Potency was 20 µM (active).

`CC(Sc1cccc[n+]1[O-])C(=O)Nc1cccc(S(=O)(=O)N2CCOCC2)c1` (stereo not drawn): the activity change, negative = inhibition was -20.6%. With `CC(=O)CC(c1ccccc1)C1C(=O)Oc2ccccc2C1=O` (stereo not drawn), the activity change, negative = inhibition is -12.2%. Consider `CCC(C)(C(=O)Nc1ccccc1C)N(C(=O)CNC(C)=O)c1ccc(C)cc1` (stereo not drawn), for which the activity change, negative = inhibition was 1.96%. In the case of `COc1ccc(-c2csc(NC(=O)COC(=O)c3ccc(Br)o3)n2)cc1`, the activity change, negative = inhibition is -1.93%. Regarding `O=C(O)c1cccc(S(=O)(=O)Nc2ccc(O)cc2Sc2nc3ccccc3s2)c1`, the Potency is 10 µM (active). For `S=C1Nc2cc(Cl)ccc2Sc2ccccc21`, the activity change, negative = inhibition is -14%. Same read-out and setting: with `COc1ccc(OCC(=O)N2CCOCC2)cc1` the figure was 4.8%; with `C=CCN(CC=C)S(=O)(=O)c1ccc(C(=O)Nc2nc3c(s2)CCc2ccccc2-3)cc1`, -28.8%. Regarding `O=S(=O)(NCCSc1ccccn1)c1ccc(Cl)cc1`, the activity change, negative = inhibition is -1.01%. Same read-out and setting: with `Cc1cc(C(F)(F)F)n2ncc(-c3ccccc3)c2n1` the figure was -0.556%; with `Cc1ccc(SCC(=O)Nc2ccc3c(c2)OCCO3)cc1`, -4%; with `O=C(c1cccs1)n1nc(NCc2ccccc2)nc1NCc1ccccc1`, -18.3%. Consider `CCOc1cccc(NC(=O)C2CCCN(S(=O)(=O)c3ccc(OC)cc3)C2)c1` (stereo not drawn), for which the activity change, negative = inhibition was -17%.

As to `C/C(CCC(=O)OC[C@H]1O[C@H](C#Cc2ccccc2)C=C[C@@H]1Oc1ccc(C)cc1)=N\OC[C@@H](O)[C@H]1O[C@@H]2OC(C)(C)O[C@@H]2[C@H]1O`, the activity change, negative = inhibition is -19.5%. On to `O=C(CCN1C(=O)c2ccccc2C1=O)C1=NN[C@@H]2C(=O)N(c3ccc(F)cc3)C(=O)[C@H]12`, for which the activity change, negative = inhibition was -16.3%. On the same count and under the same terms, with `CCCCOc1ccc(C(=O)NCc2ccncc2)cc1` the figure was -5.73%. With `CCCNC(=O)c1ccccc1NC(=O)CSCc1ccc(OC)cc1`, the activity change, negative = inhibition was -5.31%. `Cc1cccc(NC(=O)CSc2nc3[nH]ncc3c(=O)[nH]2)c1`: the activity change, negative = inhibition was -11%. `Cc1ccc(C)c(NC(=S)NNC(=O)c2csc(C)c2)c1`: the activity change, negative = inhibition is -5.84%. Turning to `O=C(O)Cc1ccc(NC(=O)c2cccs2)cc1`, the activity change, negative = inhibition was -5.78%. As to `COc1ccc(-c2nc(-c3ccccc3)oc2Nc2ccc3ccccc3c2)cc1`, the activity change, negative = inhibition is -1.48%. As for `Cn1c(CO)cnc1SCc1ccccc1`, the activity change, negative = inhibition was 1.72%. In the case of `CCCCC/C=C\CC1OC1CCCCCCCC(=O)O` (stereo not drawn), the activity change, negative = inhibition was -7.93%. For the compound `CC(Oc1ccc(Cl)cc1Cl)C(=O)/C=C/N(C)C` (stereo not drawn), the Potency was 22.4 µM (active). Regarding `Cc1ccccc1CN(c1ccc(C(=O)NCC2CCCO2)cc1)S(C)(=O)=O` (stereo not drawn), the activity change, negative = inhibition is -4.02%.

Take `O=C(CSc1nnc2ccccn12)c1ccccc1`: the activity change, negative = inhibition is 78.8%. With `C=CCn1c(CC(=O)Nc2cccc(OC)c2)nnc1SCC(=O)NC1CCCCC1`, the activity change, negative = inhibition is -4.23%.
